This is a sample that favours compounds with a hit; in the whole collection about 3.2% have one here.
GBA activity – Glucocerebrosidase | Lysosomal acid glucosylceramidase (Homo sapiens), P04062 | purified enzyme, resorufin glucoside fluorescence (screen aimed at inhibitors), 20 min | Potency, µM | 48,000 compounds, 1.1% hits | AID 360, 2006; in the data active means potency below about 15 µM; inconclusive means mostly about 16 µM to 33 µM;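 further: the screen sought inhibitors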
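Compounds titrated against 0.2 nM normal enzyme, 30 uM resorufin beta-D-glucopyranoside substrate, citrate/phosphate buffer with taurocholate and tween-20, pH 5.9. Reaction ran 20 min at room temperature; fluorescence (Ex 548/Em 600) gave AC50.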
PK Bst – Pyruvate Kinase. 51,000 compounds, 1.2% hits. Potency, µM. purified pyruvate kinase, luminescence ATP production; ribose 5-phosphate activator present at AC10. AID 361, 2006; in the data active means potency below about 11 µM; inconclusive means mostly about 12 µM to 25 µM;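 the screen sought inhibitors and activators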;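 further: scaled between full activation by ribose 5 phosphate and full inhibition by luteolin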
FLuc inh – qHTS Assay for Inhibitors of Firefly Luciferase; Potency, µM (series often up to 57.1 µM), without a hit: at the highest dose activity change, negative = inhibition, usual class: inhibitors; AID 411, 2009; purified firefly luciferase, luminescence, 8 min; 72,000 compounds, 2.2% hits; Luciferin 4-monooxygenase (Photinus pyralis), P08659; active means well fitted inhibition curve with a large enough effect; inconclusive means small, poorly fitted or top-dose-only effect; further: on the % scale 0 is the no-effect control and ±100 the full control effect; nearly all actives have a fitted effect of over 40% in size
Target sequence (P08659 whole entry, looked up): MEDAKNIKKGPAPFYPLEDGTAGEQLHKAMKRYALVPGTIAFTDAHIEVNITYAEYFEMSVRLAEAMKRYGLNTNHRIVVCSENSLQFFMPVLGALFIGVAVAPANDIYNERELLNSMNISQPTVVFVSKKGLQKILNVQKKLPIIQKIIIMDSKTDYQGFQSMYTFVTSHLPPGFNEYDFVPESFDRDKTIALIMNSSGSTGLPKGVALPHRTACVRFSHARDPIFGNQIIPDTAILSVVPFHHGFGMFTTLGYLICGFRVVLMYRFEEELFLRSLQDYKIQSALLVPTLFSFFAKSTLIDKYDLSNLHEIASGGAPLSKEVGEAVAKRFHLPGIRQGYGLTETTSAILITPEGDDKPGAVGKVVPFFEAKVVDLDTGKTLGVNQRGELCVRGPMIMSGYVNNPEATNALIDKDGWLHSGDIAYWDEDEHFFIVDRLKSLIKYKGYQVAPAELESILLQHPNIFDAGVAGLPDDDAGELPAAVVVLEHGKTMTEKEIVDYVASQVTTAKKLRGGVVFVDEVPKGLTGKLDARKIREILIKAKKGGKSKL
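Firefly luciferase (PKLight detection mix) with 10 uM ATP in pH 7.2 imidazole buffer (KCl, MgCl2, Tween 20, BSA). Compounds tested across a concentration series (qHTS). Luminescence read after 8 min at ambient temperature.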
* marks the source's active call; other numbers are inactive results; i = inactive; ? = inconclusive; . = not tested or not shown; [ ] = another dose, or the depositor's remark. Potency means the concentration at half of the fitted maximal effect.

SMILES	GBA activity	PK Bst	FLuc inh
Cc1cccc(Nc2nc(N)nc(CN3CCN(c4ccc(F)cc4)CC3)n2)c1	3.29*	>57	4.5%
Cc1cccc(Nc2nc(N)nc(CN3CCN(C)CC3)n2)c1	>76.9	>57	4.1%
COc1ccc(-c2csc(NCc3ccco3)n2)cc1C	.	.	7.94µM*
CCCNC(=O)OC[C@@H]1O[C@H](CCO/N=C(\C)CCN2CCCCc3nc(C)c(C)cc32)C=C[C@@H]1Oc1ccc(OC)cc1	.	.	1.7%[11.4 µM]
COc1ccc(N2CCN(Cc3cc(=O)oc4cc(C)c(Cl)cc34)CC2)cc1	5.27*	>57	-0.3%
Cc1nn(-c2nc3ccccc3s2)c(N)c1-c1ccccc1	>76.9	1.64*	3.98µM*
COc1ccc(C(=O)[C@H]2[C@H]3[C@@H](C(=O)[C@@H]4OC[C@H]3O4)[C@H]3C=Cc4ccccc4N32)c(OC)c1	.	.	-10.1%[11.4 µM]
Cc1nn2c(-c3ccc(Cl)cc3)nnc2s1	.	?	-2.2%[25.5 µM]
Oc1[nH]c2ccccc2c1/C=N/c1nccs1	>76.9	?	25.1µM*
C=C[C@]1(C)C[C@H](OC(=O)CO)[C@]2(C)C3C(=O)CC[C@]3(CC[C@H]2C)[C@H](C)[C@H]1O (stereo partly drawn)	.	.	0.7%[11.4 µM]
CN(C)CCCc1cc(C(=O)Nc2ccc(-c3ccncc3)cc2)ccc1O	.	.	0.7%
Oc1ccccc1-c1cc(-c2ccc3c(c2)OCCO3)n[nH]1	>76.9	1.86*	3.16µM*
Clc1ccc(OCCn2ccnc2)c2ccccc12	>76.9	.	0.8%
Cc1ccnc(N2CCCC(C(=O)Nc3nnc(C)s3)C2)n1 (stereo not drawn)	.	>57	0.4%
Cn1c(-c2ccc(N)cc2)nc2ccccc21	>76.9	.	?
Nc1c(C(=O)NC2CCCC2)c2nc3ccccc3nc2n1/N=C/c1cccnc1	?	>57	-3.1%
COc1nc(-c2ccccc2)ccc1-c1noc(-c2ccco2)n1	i	>57	-24.0%
COCCOC(=O)/C=C1/NC(=O)CS1	>76.9	>57	1.2%
CSc1nc2ccc(NC(=O)C3CC(=O)N(Cc4ccco4)C3)cc2s1 (stereo not drawn)	>76.9	.	-3.7%
N/C(CC/C(N)=N/O)=N\O	.	.	1.8%[11.4 µM]
c1ccc2sc(SCN(C3CCCCC3)C3CCCCC3)nc2c1	.	.	3.1%[11.4 µM]
Cc1ccc(-n2c(N)c(C(=O)N3CCOCC3)sc2=S)cc1	>76.9	>57	-0.3%
COc1ncc2nc(-c3cccc(C#N)c3)c(=O)n(CCC#N)c2n1	.	.	-0.4%[11.4 µM]
O=C1CCC(c2ccccc2)=NN1c1nc2ccccc2s1	.	.	-3.8%[11.4 µM]
COc1ccccc1-c1cncnc1NCCc1cnc[nH]1	.	.	-4.3%[2.29 µM]
SMILES	GBA activity	PK Bst	FLuc inh
CCCN1C(=O)/C(=C2\SC(N3CCCCC3)=NC2=O)c2ccccc21	.	?	15.8µM*
CC(C)[C@@H](OCc1ccccc1)[C@H](C)CO/N=C1/[C@H]2OC2[C@@H](O)[C@H]2[C@H]1CCn1c(=O)n(-c3ccccc3)c(=O)n12 (stereo partly drawn)	.	.	0.4%[11.4 µM]
Cc1occc1C(=O)Nc1ccccc1C(=O)O	.	.	-10.7%
COc1ccc(-c2ccc(-c3nnn(CC(=O)N4CCOCC4)n3)cc2)cc1	>76.9	2.64*	1.58µM*
O=C(Cn1cc2c(n1)CCCC2)N1CCCc2ccccc21	.	.	-1.4%
COc1cc2c(cc1OC)CN(C(=O)C(C)(C)C)CC2	.	.	0.1%
CCc1nn2cc(-c3ccccc3)nc2s1	>76.9	2.39*	1.58µM*
COc1ccc(-c2nnc(-c3ccc(N)cc3)o2)cc1	>76.9	3.27*	7.94µM*
NC[C@@H]1O[C@H](O[C@H]2[C@H](O)[C@H](O[C@@H]3O[C@H](CO)[C@@H](O)[C@H](N)[C@@H]3O)[C@@H](N)C[C@H]2N)[C@@H](O)[C@H](O)[C@@H]1O	.	.	5.6%[25.5 µM]
O=C(Nc1nc(-c2cccnc2)cs1)c1ccc(S(=O)(=O)N2CCOCC2)cc1	>76.9	>57	-0.8%
COc1ccc(NC(=O)c2sc(SC)nc2N)cc1	>76.9	.	-29.7%
Cc1nc2ccccc2c(=O)n1/N=C/c1cn(-c2ccccc2)nc1-c1cccs1	>76.9	.	3.16µM*
Cn1c(=O)c(CCc2ccccc2)nc2cnc(N3CCNCC3)nc21	.	.	-8.3%[11.4 µM]
O=C(O)C[C@@H](C(=O)O)C1c2ccccc2-c2ccccc21	.	.	0.6%[11.4 µM]
CCOC(=O)CSc1nc(N)c(C(=O)Nc2ccc(N(C)C)cc2)s1	.	i	12.6µM*
COc1ccc(-c2cc(-c3ccccc3O)[nH]n2)cc1OC	.	.	3.98µM*
N[C@@H](CNO)C(=O)O	.	.	1.7%[11.4 µM]
CCCn1c(=S)[nH]c2cc(C(=O)NCC3CCCO3)ccc2c1=O (stereo not drawn)	.	.	2.3%
COc1ccc(COC(=O)N/N=C2/C[C@@H](O)[C@@H](O)[C@@H]3[C@@H]4C(=O)N(Cc5ccccc5)C(=O)[C@H]4CC[C@@H]23)cc1	.	.	-0.5%[11.4 µM]
Cc1ccccc1-c1ccc2ncnc(N3CCNCC3)c2c1	.	.	0.4%[2.29 µM]
CCOC(=O)C1=C(CSc2nc3c(cc2C#N)CN(C)CC3)OC(N)=C(C#N)C1c1ccccc1 (stereo not drawn)	.	>25.6	-8.6%[25.5 µM]
Cc1occc1C(=O)Nc1nnc(C(F)(F)F)s1	?	>57	-4.4%
CN(C)c1ccc(N/C=C/C(=O)c2ccc(F)cc2)cc1	>76.9	?	0.631µM*
CCOC(=O)N1CCN(c2cc(NCCC(=O)O)c3c4c(onc24)-c2ccccc2C3=O)CC1	>76.9	i	?
CC(C)C(C)(C#N)NC(=O)CSc1nc2scc(-c3ccco3)c2c(=O)n1-c1ccccc1 (stereo not drawn)	15.1*	>57	-2.7%
SMILES	GBA activity	PK Bst	FLuc inh
Cc1ccccc1-c1cc(NCc2cccnc2)ncn1	.	.	-1.8%[2.29 µM]
Cc1ccc(-c2cc(-c3cccc(F)c3)n[nH]2)c(O)c1	>76.9	10.7*	12.6µM*
OCc1nc2ccccc2n1CCCOc1ccc(Br)cc1	i	?	12.6µM*
C/C(CCN1CCCCc2nc(C)c(C)cc21)=N\O[C@@H](C)CN1CCCc2nc(C)c(C)cc21	.	.	0.8%[11.4 µM]
CC(C)C[C@H](N)C(=O)O	.	.	2.1%[11.4 µM]
CCOC(=O)c1cnn(-c2cc(C)nc3c(-c4ccccc4)cnn23)c1N	>76.9	>57	2.8%
CCN=C(N)CSS(=O)(=O)O	.	.	-0.1%[11.4 µM]
Nc1nc(CN2CCN(Cc3ccc4c(c3)OCO4)CC2)nc(Nc2ccccc2)n1	14.2*	>57	2.3%
Cc1ccc(S(=O)(=O)c2c(C)nn(C(C)(C)C)c2OC(=O)c2ccco2)cc1	.	>57	-0.2%
COc1ccc(NC(=O)N2CCC3(CC2)CCN(C(=O)c2csnn2)CC3)cc1	.	.	1.6%[11.4 µM]
Cc1ccc(-c2nnn(CC(=O)N3CCN(c4nc5ccccc5s4)CC3)n2)cc1	>76.9	>57	-0.9%
Cc1ccc(C(=O)Nc2ccc3c(c2)OCO3)cc1S(=O)(=O)N1CCCC1	>76.9	>57	-23.4%
Cn1c(=O)c(-c2cccs2)nc2cnc(N3CCOCC3)nc21	.	.	-2.4%[11.4 µM]
Cc1nc2sccn2c1-c1nc(C2CC2)c(C(=O)c2ccc3c(c2)NC(=O)CO3)s1	>76.9	>57	4.4%
C[C@@H](CCC(=O)O)C(=O)O	.	.	2.4%[11.4 µM]
O=C(Nc1cccc(-c2nc3cc(Cl)ccc3o2)c1)C1CCCO1 (stereo not drawn)	.	i	-10.9%
O=C(Nc1cccc(F)c1)N1CC[C@@]2(CCCN(C(=O)c3cccc(F)c3)C2)C1	.	.	1.8%[11.4 µM]
CCOc1ccc(C(=O)COC(=O)CC)cc1	.	.	15.8µM*
COC(=O)C/C=C\[C@@H](C)[C@@H](/C=N\O[C@@H]1O[C@H](COC(C)=O)[C@H](OC(C)=O)[C@H](OC(C)=O)[C@H]1OC(C)=O)OC	.	.	0.4%[11.4 µM]

Bioassay records: PubChem BioAssay, National Center for Advancing Translational Sciences (NCATS)
